Targets with a hit are over-represented here; the source holds about 7,900 in all. About 0.6% of all pairs of compound and target were hits. A number with no mark means an inactive call.
Assays:
Experiment in all cases: log2 fold change, soluble protein after heating vs DMSO (PISA); higher = thermal stabilisation; K562 cells, 10 uM, 30 min; active = over 0.2 and 3.5 SD of the protein, either way, in both replicates (recomputed)
[1] = compound: NC(=O)Nc1cc(-c2cccc(F)c2)sc1C(=O)N[C@H]1CCCNC1
Procedure, shortened: (§1)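 Values are thermal stability changes relative to control samples and are taken from duplicates. They are stated as log2 fold changes. Before quantification by TMTpro 16plex LC-MS/MS with equalised channel sums, K562 cells at 2×10^6 cells/mL were treated with 10 μM compound for 30 min, heated in aliquots for 3 min across 48°C-58°C, pooled, extracted in PBS with 0.5% NP-40 at 4°C, and centrifuged at 21,000xg for 90 min to give the soluble supernatant.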

[2] = compound: NC(=O)c1cnc(N[C@@H]2CCCC[C@@H]2N)nc1Nc1cccc(-n2nccn2)c1
Procedure, shortened: as §1

[3] = compound: NC1(c2ccc(-c3nc4ccn5c(=O)[nH]nc5c4cc3-c3ccccc3)cc2)CCC1
Procedure, shortened: as §1

[4] = compound: NCC(=O)Nc1ccc(-n2nc(C(F)(F)F)cc2-c2ccc3c(ccc4ccccc43)c2)cc1
Procedure, shortened: as §1

entinostat = compound: Nc1ccccc1NC(=O)c1ccc(CNC(=O)OCc2cccnc2)cc1 [entinostat]
Procedure, shortened: as §1

vorinostat = compound: O=C(CCCCCCC(=O)Nc1ccccc1)NO [vorinostat]
Procedure, shortened: as §1

citarinostat = compound: O=C(CCCCCCNC(=O)c1cnc(N(c2ccccc2)c2ccccc2Cl)nc1)NO [citarinostat]
Procedure, shortened: as §1

silmitasertib = compound: O=C(O)c1ccc2c(c1)nc(Nc1cccc(Cl)c1)c1ccncc12 [silmitasertib]
Procedure, shortened: as §1

[5] = compound: O=C1NC(=O)C(c2cnc3ccccn23)=C1c1cn2c3c(cc(F)cc13)CN(C(=O)N1CCCCC1)CC2
Procedure, shortened: as §1

[6] = compound: c1cc(OCCN2CCCCC2)cc(-c2n[nH]c3ccc(-c4nnc[nH]4)cc23)c1
Procedure, shortened: as §1

Sequence of UniProt O75208 (O75208 whole entry, looked up): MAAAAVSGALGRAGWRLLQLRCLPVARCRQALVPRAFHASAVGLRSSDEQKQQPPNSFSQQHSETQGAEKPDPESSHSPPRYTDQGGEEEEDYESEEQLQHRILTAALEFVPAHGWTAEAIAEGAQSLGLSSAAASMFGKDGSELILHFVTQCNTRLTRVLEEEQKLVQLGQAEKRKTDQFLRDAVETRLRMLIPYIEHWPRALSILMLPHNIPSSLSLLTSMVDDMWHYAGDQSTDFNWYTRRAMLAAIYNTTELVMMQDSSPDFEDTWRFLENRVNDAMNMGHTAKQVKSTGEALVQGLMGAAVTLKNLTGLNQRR
Sequence of UniProt Q5RI15 (Q5RI15 whole entry, looked up): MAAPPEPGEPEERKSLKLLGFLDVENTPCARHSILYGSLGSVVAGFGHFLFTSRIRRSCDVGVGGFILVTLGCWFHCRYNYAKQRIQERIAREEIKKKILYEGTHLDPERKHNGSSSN
Sequence of UniProt Q8N1G2 (Q8N1G2 whole entry, looked up): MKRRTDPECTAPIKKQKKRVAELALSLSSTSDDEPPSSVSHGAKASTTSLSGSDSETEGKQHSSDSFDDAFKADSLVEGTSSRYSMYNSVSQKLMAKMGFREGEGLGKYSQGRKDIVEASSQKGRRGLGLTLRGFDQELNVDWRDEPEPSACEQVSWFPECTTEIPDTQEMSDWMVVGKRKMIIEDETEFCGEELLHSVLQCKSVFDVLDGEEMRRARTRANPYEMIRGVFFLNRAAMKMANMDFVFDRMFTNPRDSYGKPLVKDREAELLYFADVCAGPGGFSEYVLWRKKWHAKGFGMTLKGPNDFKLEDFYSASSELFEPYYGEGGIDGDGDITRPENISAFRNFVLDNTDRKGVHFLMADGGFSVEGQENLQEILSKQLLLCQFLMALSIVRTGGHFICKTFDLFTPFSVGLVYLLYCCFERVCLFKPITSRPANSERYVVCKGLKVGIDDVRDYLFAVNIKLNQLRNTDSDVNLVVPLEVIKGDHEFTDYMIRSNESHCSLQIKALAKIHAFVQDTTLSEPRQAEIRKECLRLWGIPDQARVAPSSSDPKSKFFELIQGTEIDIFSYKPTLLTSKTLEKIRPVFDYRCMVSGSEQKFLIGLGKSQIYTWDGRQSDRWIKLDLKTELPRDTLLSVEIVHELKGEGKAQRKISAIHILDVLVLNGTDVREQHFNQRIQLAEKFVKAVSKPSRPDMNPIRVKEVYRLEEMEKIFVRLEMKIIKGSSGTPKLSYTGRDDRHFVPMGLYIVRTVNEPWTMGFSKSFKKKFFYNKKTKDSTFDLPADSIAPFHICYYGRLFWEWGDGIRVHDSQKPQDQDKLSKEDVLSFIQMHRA
Sequence of UniProt O43405 (O43405 whole entry, looked up): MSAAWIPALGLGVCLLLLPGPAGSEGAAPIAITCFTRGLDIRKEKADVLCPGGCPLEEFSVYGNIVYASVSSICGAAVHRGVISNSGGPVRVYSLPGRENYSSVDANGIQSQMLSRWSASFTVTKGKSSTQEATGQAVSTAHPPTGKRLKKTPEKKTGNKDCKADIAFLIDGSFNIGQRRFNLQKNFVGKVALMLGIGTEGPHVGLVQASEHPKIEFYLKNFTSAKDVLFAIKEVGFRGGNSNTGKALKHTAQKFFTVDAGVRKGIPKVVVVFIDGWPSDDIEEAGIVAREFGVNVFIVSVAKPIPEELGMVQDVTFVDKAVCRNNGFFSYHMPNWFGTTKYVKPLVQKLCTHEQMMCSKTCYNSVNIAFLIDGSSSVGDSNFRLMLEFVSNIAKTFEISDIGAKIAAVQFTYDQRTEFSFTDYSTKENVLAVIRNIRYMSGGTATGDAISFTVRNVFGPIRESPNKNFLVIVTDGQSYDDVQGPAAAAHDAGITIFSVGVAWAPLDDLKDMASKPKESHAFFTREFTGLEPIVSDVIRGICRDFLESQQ
Sequence of UniProt Q13901 (Q13901 whole entry, looked up): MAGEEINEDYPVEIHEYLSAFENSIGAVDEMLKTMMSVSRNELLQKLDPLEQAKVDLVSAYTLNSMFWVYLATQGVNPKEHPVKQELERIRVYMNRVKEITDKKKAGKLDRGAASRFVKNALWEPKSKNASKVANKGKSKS
Sequence of UniProt O75153 (O75153 whole entry, looked up): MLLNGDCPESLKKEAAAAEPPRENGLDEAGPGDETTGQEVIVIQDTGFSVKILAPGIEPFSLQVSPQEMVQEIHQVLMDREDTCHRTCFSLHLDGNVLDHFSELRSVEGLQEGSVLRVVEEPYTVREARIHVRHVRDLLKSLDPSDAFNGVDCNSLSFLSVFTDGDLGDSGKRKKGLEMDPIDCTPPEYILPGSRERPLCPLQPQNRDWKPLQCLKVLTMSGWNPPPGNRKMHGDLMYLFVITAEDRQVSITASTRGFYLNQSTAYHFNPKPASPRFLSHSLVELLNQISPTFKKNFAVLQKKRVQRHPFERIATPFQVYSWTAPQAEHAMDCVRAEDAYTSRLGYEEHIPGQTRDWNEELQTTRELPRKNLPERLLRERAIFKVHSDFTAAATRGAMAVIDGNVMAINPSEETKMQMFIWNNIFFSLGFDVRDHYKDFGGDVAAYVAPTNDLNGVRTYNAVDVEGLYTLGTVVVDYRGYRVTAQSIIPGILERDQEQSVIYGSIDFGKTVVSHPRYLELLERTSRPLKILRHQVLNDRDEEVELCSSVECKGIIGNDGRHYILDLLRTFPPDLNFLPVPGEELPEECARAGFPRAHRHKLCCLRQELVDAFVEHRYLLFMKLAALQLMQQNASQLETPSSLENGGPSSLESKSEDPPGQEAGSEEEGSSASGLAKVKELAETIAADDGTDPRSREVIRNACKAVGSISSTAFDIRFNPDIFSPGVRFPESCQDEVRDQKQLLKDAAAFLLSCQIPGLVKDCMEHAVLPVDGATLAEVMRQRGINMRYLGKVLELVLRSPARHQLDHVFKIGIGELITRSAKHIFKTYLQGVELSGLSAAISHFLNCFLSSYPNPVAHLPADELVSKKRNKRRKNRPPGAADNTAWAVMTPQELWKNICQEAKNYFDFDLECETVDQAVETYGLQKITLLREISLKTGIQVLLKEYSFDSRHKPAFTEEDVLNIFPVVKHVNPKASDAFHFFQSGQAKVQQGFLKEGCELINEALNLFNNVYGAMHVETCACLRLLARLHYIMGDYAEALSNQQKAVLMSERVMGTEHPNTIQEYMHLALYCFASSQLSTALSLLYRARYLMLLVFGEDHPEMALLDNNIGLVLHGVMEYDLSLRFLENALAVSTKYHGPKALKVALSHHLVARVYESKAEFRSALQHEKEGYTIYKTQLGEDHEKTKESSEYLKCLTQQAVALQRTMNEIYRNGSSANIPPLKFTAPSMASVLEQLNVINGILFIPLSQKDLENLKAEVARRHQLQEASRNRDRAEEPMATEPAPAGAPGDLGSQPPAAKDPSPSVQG
Sequence of UniProt O15234 (O15234 whole entry, looked up): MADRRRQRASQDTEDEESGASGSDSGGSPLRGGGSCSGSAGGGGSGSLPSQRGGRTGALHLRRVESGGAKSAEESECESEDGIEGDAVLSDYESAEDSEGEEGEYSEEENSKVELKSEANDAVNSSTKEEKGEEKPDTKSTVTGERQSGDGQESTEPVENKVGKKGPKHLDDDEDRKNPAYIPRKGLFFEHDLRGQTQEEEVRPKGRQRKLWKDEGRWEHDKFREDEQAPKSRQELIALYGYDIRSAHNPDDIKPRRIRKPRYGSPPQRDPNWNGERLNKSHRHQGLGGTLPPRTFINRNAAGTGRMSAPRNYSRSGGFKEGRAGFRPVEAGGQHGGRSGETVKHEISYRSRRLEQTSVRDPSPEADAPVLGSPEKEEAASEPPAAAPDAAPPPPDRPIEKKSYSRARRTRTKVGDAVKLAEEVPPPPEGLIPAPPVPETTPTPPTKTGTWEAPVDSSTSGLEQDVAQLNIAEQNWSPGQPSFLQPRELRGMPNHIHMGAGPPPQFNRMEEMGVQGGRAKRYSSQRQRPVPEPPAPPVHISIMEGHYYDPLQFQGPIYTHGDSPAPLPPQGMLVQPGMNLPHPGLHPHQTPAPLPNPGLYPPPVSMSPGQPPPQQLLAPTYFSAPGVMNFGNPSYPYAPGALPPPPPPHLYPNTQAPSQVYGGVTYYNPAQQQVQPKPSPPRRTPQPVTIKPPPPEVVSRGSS
Sequence of UniProt P08962 (P08962 whole entry, looked up): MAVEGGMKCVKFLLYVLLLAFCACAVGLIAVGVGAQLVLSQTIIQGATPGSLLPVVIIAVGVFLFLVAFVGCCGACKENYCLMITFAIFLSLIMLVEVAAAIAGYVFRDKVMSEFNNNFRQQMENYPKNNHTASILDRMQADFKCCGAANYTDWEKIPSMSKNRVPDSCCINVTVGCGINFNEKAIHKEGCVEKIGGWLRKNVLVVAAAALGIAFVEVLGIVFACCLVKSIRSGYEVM
Sequence of UniProt Q96RR4 (Q96RR4 whole entry, looked up): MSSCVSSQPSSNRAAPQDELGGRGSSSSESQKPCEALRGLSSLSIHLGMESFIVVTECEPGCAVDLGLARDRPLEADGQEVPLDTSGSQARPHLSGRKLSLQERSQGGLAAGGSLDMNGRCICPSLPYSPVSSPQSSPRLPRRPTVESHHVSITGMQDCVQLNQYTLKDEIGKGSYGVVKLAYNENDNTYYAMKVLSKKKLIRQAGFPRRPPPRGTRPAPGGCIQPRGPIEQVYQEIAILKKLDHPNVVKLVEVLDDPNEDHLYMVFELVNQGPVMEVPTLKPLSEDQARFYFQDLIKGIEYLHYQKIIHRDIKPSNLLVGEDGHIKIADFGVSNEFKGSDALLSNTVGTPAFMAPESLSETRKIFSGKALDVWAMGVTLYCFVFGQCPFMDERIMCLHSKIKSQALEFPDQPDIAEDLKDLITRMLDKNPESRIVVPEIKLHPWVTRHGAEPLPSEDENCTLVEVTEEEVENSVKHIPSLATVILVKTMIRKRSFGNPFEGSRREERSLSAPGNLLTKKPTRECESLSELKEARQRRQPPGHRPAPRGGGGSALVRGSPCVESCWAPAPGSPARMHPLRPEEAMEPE
Sequence of UniProt P10606 (P10606 whole entry, looked up): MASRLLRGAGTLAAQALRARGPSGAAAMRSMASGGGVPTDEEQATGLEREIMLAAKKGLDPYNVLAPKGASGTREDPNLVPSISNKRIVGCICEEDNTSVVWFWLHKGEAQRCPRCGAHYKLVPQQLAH

Target	log2 fold change [1]	log2 fold change [2]	log2 fold change [3]	log2 fold change [4]	log2 fold change (entinostat)	log2 fold change (vorinostat)	log2 fold change (citarinostat)	log2 fold change (silmitasertib)	log2 fold change [5]	log2 fold change [6]
CPSF3 (UniProt Q9UKF6)	0.001	-0.05	-0.032	-0.058	-0.002	0.016	0.026	0.129	-0.006	-0.075
CASP8 isoform 9 (UniProt Q14790)	-0.06	-0.051	-0.186	-0.151	-0.119	-0.021	-0.048	0.12	0.008	0.009
CMTR1 (UniProt Q8N1G2)	-0.022	-0.015	-0.135	-0.01	-0.025	0.026	0.002	0.004	-0.083	-0.009
COCH (UniProt O43405)	0.024	-0.014	0.035	0.13	0.123	-0.122	-0.084	0.072	0.055	-0.149
CPSF6 isoform 2 (UniProt Q16630)	-0.027	-0.037	-0.01	0.029	-0.008	-0.007	0.004	-0.225 (active)	-0.003	-0.179
COQ9 (UniProt O75208)	0.02	-0.002	-0.151	-0.032	0.045	0.028	-0.013	0.021	-0.103	0.008
C16orf58 (UniProt Q96GQ5)	-0.047	-0.05	-0.111	-0.08	0.001	0.026	0.034	0.032	-0.027	-0.017
CLUH (UniProt O75153)	-0.002	-0.072	0.023	-0.025	0.022	0.05	-0.08	0.063	0.133	0.041
C1D (UniProt Q13901)	0.187	0.322 (active)	0	0.033	-0.012	0.116	0.067	0.072	0.003	0.008
CD63 (UniProt P08962)	-0.026	-0.001	-0.05	-0.035	-0.004	-0.066	0.026	0.02	0.051	-0.063
COX20 isoform 2 (UniProt Q5RI15)	-0.02	-0.016	0.363 (active)	-0.029	-0.036	-0.116	0.027	-0.034	-0.004	0.016
COX5B (UniProt P10606)	0.041	0.031	0.053	-0.015	-0.006	-0.151	0.02	-0.04	-0.131	0.034
CASC3 (UniProt O15234)	0.015	0.238	-0.01	0.001	-0.039	-0.072	0	0.054	0.24	-0.133
CHMP4C (UniProt Q96CF2)	-0.003	-0.005	-0.089	-0.043	0.041	0.02	-0.138	0.028	-0.22	0.052
CAMKK2 (UniProt Q96RR4)	-0.088	-0.389	-0.113	-0.047	0.015	0.323	-0.144	0.128	-0.038	0.036
